Screening data as filed in PubChem.
m5-HT2A agonist = activates the mouse 5-HT2A serotonin receptor; 0.66% of 360,000 active; activation, % at 7.6 µM; CHO-K1 mHTR2A beta-arrestin complementation, luminescence; percent of 30 µM serotonin response; AID 624169; P35363;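 active = activation above a run cutoff, the mean activation of all tested compounds plus 3 SD, cut at about 14% in these data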;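 also: 0% = plate median of compound wells and 100% = 30 µM serotonin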
JMJD2C inh = inhibitors of human GASC-1 (JMJD2C) demethylase | Q9H3R0 | GST-JMJD2C(1-420) H3K9me3 demethylation, DELFIA europium | inhibition, % at 2.35 µM | 0.069% of 330,000 active;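 active = more than half of a compound's replicate wells show inhibition beyond 50%, single wells judged on their own value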;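 also: signal counts dimethyl H3K9 product captured on neutravidin plate; 0% = median of DMSO wells and 100% = 0.3 times that DMSO median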
Granule exo inh = lytic granule exocytosis inhibition. TALL-104 LAMP-1 surface exposure, flow cytometry; cells stimulated with thapsigargin and PMA. inhibition, % at 10 µM. 0.66% of 360,000 active;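 active = inhibition above about 55%, limit read from the data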
VLA-4 inh = inhibition in a human VLA-4 binding assay; P13612; VLA-4 expressing cells, ligand binding flow cytometry; inhibition, % (about 7 µM as worked out from the volumes in the protocol); 0.2% of 330,000 active; AID 2557; in the data active = inhibition above about 50%
MEX-5 binding = C. elegans MEX-5 TCR-2 RNA binding activity. 0.38% of 300,000 active. activity score (negative = inhibition of binding), % at 10 µM. AID 1832. MEX-5/FITC-TCR2 RNA binding, fluorescence polarization; active compounds read low;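 active = inhibition past about -25% in most replicates, and total fluorescence under double the plate's negative control median, limit read from the data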;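 also: 0% = DMSO and -100% = 5 µM competing unlabeled TCR2 RNA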
Target sequence (Q9XUB2 whole entry, looked up): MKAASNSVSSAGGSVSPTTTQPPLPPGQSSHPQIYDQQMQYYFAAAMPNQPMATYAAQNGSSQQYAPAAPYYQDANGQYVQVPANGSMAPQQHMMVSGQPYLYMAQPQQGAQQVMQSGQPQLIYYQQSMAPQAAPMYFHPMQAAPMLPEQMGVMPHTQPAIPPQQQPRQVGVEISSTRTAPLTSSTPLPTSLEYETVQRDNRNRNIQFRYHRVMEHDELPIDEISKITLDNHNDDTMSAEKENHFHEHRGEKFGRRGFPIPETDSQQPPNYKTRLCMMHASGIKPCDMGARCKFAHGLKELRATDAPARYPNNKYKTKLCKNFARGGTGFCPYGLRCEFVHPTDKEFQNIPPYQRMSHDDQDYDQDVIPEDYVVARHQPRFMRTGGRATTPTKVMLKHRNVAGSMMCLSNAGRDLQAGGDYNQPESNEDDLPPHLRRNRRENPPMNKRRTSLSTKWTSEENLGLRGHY
V-ATPase pH = yeast V-ATPase proton transport regulation by pHLuorin. response, % at 10 µM. AID 504577. 0.37% of 350,000 active. S. cerevisiae, pHLuorin cytosolic pH fluorescence; in the data active = response mostly above about 7.3%, no sharp cut-off; inactive = mostly below about 5.4%; also: actives read high
OPRM1 ag = activates human mu opioid receptor in HTR2A counterscreen; U2OS OPRM1 beta-arrestin PathHunter, luminescence; DMSO 0%, DAMGO 9.3 µM 100%; activation, % at 9.3 µM; shares compounds with m5-HT2A agonist; AID 624380; 5.3% of 2,300 active;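 active = mean activation above the mean of DMSO-only wells plus 3 SD, cut at about 0.5% in these data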
m5-HT2A ag conf = mouse HTR2A agonism confirmed; shares compounds with m5-HT2A agonist; activation, % at 7.6 µM; AID 624381; 19% of 2,300 active; CHO-K1 PathHunter beta-arrestin recruitment, luminescence; DMSO 0%, 30 µM serotonin 100%;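 active = mean activation across triplicates above the hit threshold derived in the original primary screen, cut at about 15% in these data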
* = called active by the depositor; / = no result given. Most compounds without a hit are left out; they make up all but 2.2% or so of the library.

SMILES | m5-HT2A agonist | JMJD2C inh | Granule exo inh | VLA-4 inh | MEX-5 binding | V-ATPase pH | OPRM1 ag | m5-HT2A ag conf
CC(=O)N1C(=O)c2cccc3cccc(c23)C(=O)N1C(C)=O | / | -9 | / | -2 | 0 | / | / | /
CC(CCc1ccccc1)N(C)CC(O)c1cccc([N+](=O)[O-])c1 (stereo not given) | 0 | -2 | 1 | 2 | 2 | -1 | / | /
COc1ccccc1Nc1nnc(SCC(=O)N2CC(=O)Nc3ccccc32)s1 | 18* | 5 | 3 | / | 0 | 5 | -1 | -4
Oc1c(/C=N/c2ccccn2)sc2ccccc12 | 15* | 6 | -4 | -3 | 4 | 0 | 0 | -2
COc1ccc(-c2cc(C(F)(F)F)nc(S(C)(=O)=O)n2)cc1 | -2 | 3 | 40 | 17 | / | 1 | / | /
C=C(C)Cn1cnc2c(oc3nc4c(cc32)CCCC4)c1=O | 3 | 2 | -3 | 11 | 1 | -1 | / | /
COc1ccccc1C(=O)NC(=O)COC(=O)c1ccc(C)o1 | 4 | 15 | -5 | -10 | -1 | 4 | / | /
COc1ccc(CC(=S)NCCc2ccccc2)cc1 | -7 | 7 | 4 | 4 | 0 | 4 | / | /
Brc1cc2c(cc1Br)OCCOCCOCCOCCO2 | -3 | 19 | 25 | 15 | 2 | 2 | / | /
O=C(Nc1ccccc1C(=O)Nc1nnc(C(F)(F)F)s1)c1ccccc1 | 14* | 8 | 4 | 16 | 2 | 1 | 0 | 3
O=C(CNS(=O)(=O)c1ccc(Br)cc1)N1CCN(Cc2ccccc2)CC1 | 15* | 7 | -4 | 0 | -1 | -1 | 0 | 17*
Cc1cc2ccccn2c1C(=O)c1ccc(Cl)cc1 | 1 | -22 | -3 | 18 | -1 | 1 | / | /
O=C(Nc1ccc(F)cc1F)Nc1ccccc1C(=O)NCCN1CCNC1=O | 40* | 7 | 1 | -1 | -3 | 1 | 0 | -1
CN(C)S(=O)(=O)c1cc(NC(=O)CN2CCN(c3ccccc3)CC2)ccc1Cl | 18* | 2 | 6 | 10 | 1 | -3 | -1 | 45*
COC(=O)N1CCN(c2ccc(Cl)c(Cl)c2)CC1 | 0 | 26 | 2 | -6 | -1 | -2 | / | /
COc1ccc(CN2CCC2(C)C(=O)Nc2cccc(NS(C)(=O)=O)c2)c2ccccc12 (stereo not given) | 10 | / | 12 | / | / | / | / | /
CC1CCCN(c2ccc(C(=O)Nc3ccc4c(c3)OCO4)cc2[N+](=O)[O-])C1 (stereo not given) | 38* | 30 | 0 | -52 | -1 | 2 | -1 | 9
COc1ccc(C(=O)OC(C)C(=O)NC(C)CCc2ccccc2)cc1[N+](=O)[O-] (stereo not given) | -1 | -14 | 2 | 7 | -2 | -4 | / | /
COc1ccccc1C(=O)C1CCCN(Cc2ccc3c(c2)OCCO3)C1 (stereo not given) | 33* | 0 | -1 | 5 | 0 | 2 | -1 | 16*
Cc1cccc2sc(NNC(=O)c3ccc(S(=O)(=O)N4CC(C)CC(C)C4)cc3)nc12 (stereo not given) | 15* | 7 | 3 | -15 | 1 | 6 | 0 | 3
O=C(Nc1ccncc1)c1cc(-c2cccc(Br)c2)nc2ccccc12 | 15* | 21 | -2 | 15 | 1 | -1 | 3.7* | 10
O=C(N[C@H](CO)c1ccccc1)[C@H]1O[C@@H](n2ccc(=O)[nH]c2=O)[C@H](O)[C@@H]1O | 15* | / | 1 | / | / | / | -1 | 0
CCC(C)c1ccc(NC(=S)NC(C)C2CCCO2)cc1 (stereo not given) | -5 | 7 | 5 | 17 | -2 | -1 | / | /
OC(CNCC1COc2ccccc2O1)COc1ccccc1F (stereo not given) | -3 | -5 | 2 | 12 | 2 | -1 | / | /
C=CCN1CCc2cc(O)c(O)cc2C(c2ccccc2)C1 (stereo not given) | 29* | 16 | 1 | 10 | / | 5 | -1 | 86*
SMILES | m5-HT2A agonist | JMJD2C inh | Granule exo inh | VLA-4 inh | MEX-5 binding | V-ATPase pH | OPRM1 ag | m5-HT2A ag conf
CCCCOC(=O)N1CCOCCOCCOCC1 | 1 | 7 | -3 | 8 | 3 | -3 | / | /
O=C(O)C1C2CCC(C2)C1C(=O)NCCc1ccc(F)cc1 (stereo not given) | -2 | 3 | -6 | 24 | -3 | -5 | / | /
Cc1cccc(C2CN(C)CCc3c2cc(O)c(O)c3Cl)c1 (stereo not given) | 22* | / | 4 | 18 | / | 9 | 0 | 34*
Cc1ccc(NC(=O)c2ccc(OC(=O)c3ccco3)cc2)cc1 | 18* | 8 | 2 | 7 | -2 | -3 | 0 | 2
CC1CCC(NC(=S)NCCN(C)C)CC1 (stereo not given) | -4 | 15 | 7 | -6 | 0 | 1 | / | /
O=C(NC1CCCC1)C(c1ccco1)N1CCN(c2c(Cl)cncc2Cl)CC1 (stereo not given) | -3 | / | -8 | / | / | / | / | /
Cc1nn(-c2ccc(N3CCCCC3)nn2)c(C)c1CCC(=O)Nc1cc(F)ccc1F | -4 | 6 | 4 | 15 | 1 | -3 | / | /
CC1CCCN(C(=O)CSCC(=O)Nc2nc(-c3cccs3)cs2)C1 (stereo not given) | 15* | 12 | 11 | -1 | 0 | 1 | -1 | 3
Cn1nc(C(=O)N2CCN(c3cccc(Cl)c3)CC2)c2c1-c1ccccc1S(=O)(=O)C2 | -2 | -41 | -2 | 7 | -2 | 1 | / | /
COc1cc(C2NC(=O)c3ccccc3O2)cc(OC)c1OC (stereo not given) | 3 | 0 | 0 | 22 | -4 | 2 | / | /
COc1ccc(CN(C)c2ncnc(N)n2)cc1 | 19* | -15 | 0 | -5 | 1 | 1 | -1 | -3
CCOc1cc(C(=O)Oc2cc(C)[nH]c(=O)c2[N+](=O)[O-])cc(OCC)c1OCC | -3 | -14 | 0 | 1 | 3 | 5 | / | /
CC(C)(C)c1ccc(Cc2n[nH]c(=S)[nH]c2=O)cc1 | 15* | 2 | -9 | -2 | 1 | 2 | -1 | -4
COc1ccc2[nH]cc(CCNC(=O)C3CCCCC3)c2c1 | 15* | 6 | 16 | -4 | 0 | -5 | -1 | 9
Cc1ccc(-n2nc3c(=O)n(CCCC(=O)NCCN4CCN(C)CC4)nc(C)c3c2C)cc1 | 21* | -32 | 0 | 9 | -3 | -6 | 0 | 1
N#Cc1c(/N=C/c2ccco2)sc2c1CCCCC2 | 14* | -2 | 4 | 2 | 1 | -7 | 0 | 21*
CC1(C)C(=O)Nc2ccccc2N1C(=O)COC(=O)c1ccc(NC(N)=O)cc1 | 8 | / | 3 | / | / | 0 | / | /
